In PubChem BioAssay AID602410 (Johns Hopkins Ion Channel Center, 2012):
Hit rate of the full screen: of about 340,000 compounds, about 2,800 (0.82%) were called active. The sample holds actives, similar compounds and a random draw of the others, so the mix is not that of the screen.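 The calls were made as follows: active = B-score under library mean minus 4 SD, starting fluorescence ratio at most library mean plus 5 SD; inactive = the rest.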

Molecular target: Potassium channel subfamily K member 3 (Homo sapiens) (UniProt O14649)
Assay: blockers of TASK1 two-pore potassium channel – CHO cells, FluxOR thallium flux, B-score, primary screen (AID 602410);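 as to B-score: more negative B-score means stronger inhibition of thallium flux through KCNK3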
Conditions: CHO-KCNK3 thallium flux, FluxOR fluorescence, at 10 µM; active compounds read low

Chain of Potassium channel subfamily K member 3 (Homo sapiens) (O14649 whole entry, looked up): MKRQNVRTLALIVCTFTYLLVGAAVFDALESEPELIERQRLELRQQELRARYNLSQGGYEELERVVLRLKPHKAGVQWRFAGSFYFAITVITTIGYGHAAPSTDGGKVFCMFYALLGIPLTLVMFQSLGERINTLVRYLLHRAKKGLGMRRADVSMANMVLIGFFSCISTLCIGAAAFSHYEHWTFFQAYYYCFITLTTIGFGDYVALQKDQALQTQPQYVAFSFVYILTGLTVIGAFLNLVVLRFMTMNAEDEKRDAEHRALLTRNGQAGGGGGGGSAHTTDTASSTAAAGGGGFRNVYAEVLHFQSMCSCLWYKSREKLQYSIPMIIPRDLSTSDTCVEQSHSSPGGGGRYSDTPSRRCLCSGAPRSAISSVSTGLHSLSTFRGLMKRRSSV

Structure (SMILES)	B-score
CCN(c1ccccc1)S(=O)(=O)c1ccc(OCC(=O)N2CCCC2)cc1	inactive
Cc1cc(C)c(C#N)c(SCc2ccc3c(c2)OCO3)n1	-11.2 (active)
COC(=O)CNS(=O)(=O)c1ccc(Cc2ccc(S(=O)(=O)NCC(=O)OC)cc2)cc1	inactive
O=C(CC1CCCCC1)Nc1c2c(nn1-c1ccc(F)cc1)CS(=O)(=O)C2	inactive
O=C(Oc1ccccc1C(=S)N1CCCCC1)c1cc([N+](=O)[O-])cc([N+](=O)[O-])c1	inactive
Cc1cc(Nc2cccc(F)c2)n2ncnc2n1	inactive
COc1cccc(C(=O)NCCSc2ccc(Br)cc2)c1	-8.94 (active)
CCOc1ccc2oc(C(=O)N(CC)CC(=O)Nc3ccc(NC(C)=O)cc3)c(C)c2c1	inactive
Cc1c(NC(=O)CCC2CCCCC2)cc(C(=O)N2CCOCC2)cc1[N+](=O)[O-]	inactive
CC(C)n1c(COc2ccccc2)nc2ccccc21	inactive
CCNC(=O)CC1C(=O)N(c2ccc(OC)cc2)C(=O)N1CCOC (stereo not drawn)	inactive
Oc1ccc(-c2nc3ccccc3nc2-c2ccc(O)cc2O)c(O)c1	inactive
CS(=O)(=O)Nc1ccccc1N=C(c1ccccc1)c1ccccc1	inactive
Cc1ccc(O)c(CCc2ccccc2)n1	inactive
O=C(Nc1ccccc1C(=O)N1CCCCC1)c1ccco1	inactive
CONc1nc2nonc2nc1NOC	inactive
CCc1nnc(NC(=O)c2cc(S(=O)(=O)N3CCCCC3)ccc2C)s1	inactive
COCCn1c(=O)[nH]c2cc(C(=O)NCc3cccnc3)ccc2c1=O	inactive
c1ccc(C2c3[nH]c4ccccc4c3CCN2Cc2cccn2-c2cccnc2)nc1 (stereo not drawn)	inactive
Cc1ccc(S(=O)(=O)NNC(=S)NC(C)(C)C)cc1	inactive
CC(=O)c1c(C)c[nH]c1C	inactive
CCOC(=O)c1cccc(NC(=O)C2CCN(c3ncnc4c3nc3n4CCCCC3)CC2)c1	inactive
CN(c1ccccc1)S(=O)(=O)c1cccc(NC(=O)Cc2ccc(Cl)cc2)c1	-10.7 (active)
FC(F)(F)c1cc(-c2cccs2)nc(NCc2ccco2)n1	inactive
Cc1cccc(-c2c(NC(=O)c3ccco3)oc3ccc(Cl)cc3c2=O)c1	inactive

Structure (SMILES)	B-score
COc1ccccc1N(CC(=O)N1CCCCC1)S(=O)(=O)c1ccccc1	inactive
O=C(Oc1ccc(Br)cc1C(=S)N1CCOCC1)c1cccc([N+](=O)[O-])c1	-11.4 (active)
COc1cccc(-n2c(=S)sc3c(=O)n(-c4ccccc4OC)c(SCC4OCCO4)nc32)c1	inactive
COc1ccc(CC(=O)NCc2nnc(SCC(=O)Nc3nccs3)n2C)cc1	inactive
COc1ccc(C(F)(F)F)cc1N/C=C\c1nnnn1-c1ccc(C)cc1	inactive
COCc1cc(C(C)=O)ccc1OC	inactive
Cc1cccc(C)c1N1CCN(S(=O)(=O)N2CCCCC2)CC1	-11.9 (active)
CC(C)CCNC(=O)C(C)N(C(=O)Cn1nnc(-c2ccc(F)cc2)n1)C1CCCC1 (stereo not drawn)	-9.19 (active)
Cc1ccnc(N2C(=O)c3ccccc3C2Nc2ccc3c(c2)OCCO3)c1 (stereo not drawn)	inactive
CCCCNC(=O)C1(O)c2ccccc2NC(=O)N1c1ccc(Cl)cc1 (stereo not drawn)	inactive
CC(=O)Nc1ccc(NC(=O)COC(=O)c2ccccc2C(=O)c2ccccc2)cc1	inactive
O=C(NCCc1c[nH]c2ccccc12)c1cccc(Br)c1	-11.8 (active)
COC(=O)C1=C(C(=O)OC)C(c2cc([N+](=O)[O-])ccc2O)c2sc(=O)[nH]c2S1 (stereo not drawn)	inactive
Clc1ccc(CSc2nnc(/C=C/c3ccccc3)o2)c(Cl)c1	inactive
Cc1cccc(C(=O)Nc2ccccc2N2CCN(c3ccc(F)cc3)CC2)c1	-12.2 (active)
COc1ccc2c(Cl)c(C(=O)NCc3ccco3)sc2c1	inactive
COc1ccccc1N(CCOc1ccccc1)S(=O)(=O)c1ccccc1	-10 (active)
CCOC(=O)c1cccc(NC(=O)CN(c2ccc(C)cc2)S(=O)(=O)c2c(C)noc2C)c1	-8.84 (active)
O=C(NC1=CC(=O)c2ccccc2C1=O)c1ccccc1	inactive
C=CCSc1nc(Cc2ccc(Cl)cc2)nc2ccccc12	inactive
CN(C)CCCN1C(=O)CSC1c1ccc([N+](=O)[O-])cc1 (stereo not drawn)	inactive
CSc1nccc(NC(=O)c2ccc(C(C)(C)C)cc2)n1	-10.4 (active)
CC(C)c1cc(C(=O)N/N=C/c2ccoc2)c(O)c(C(C)C)c1	-10.5 (active)
COCCNC(=O)Cn1cc(C(=O)c2cccs2)c2ccccc21	inactive
COc1ccccc1CN1CCN(C(c2ccccc2)c2ccccc2)CC1	inactive

Structure (SMILES)	B-score
O=C(OCN1C(=O)c2ccccc2C1=O)/C(=C\c1ccco1)NC(=O)c1ccccc1	inactive
CCOc1ccc(S(=O)(=O)N(CC(=O)NCC(F)(F)F)Cc2ccco2)cc1	inactive
COc1ccc(CN(C)C(C)C(=O)NC2CCCc3ccccc32)cc1 (stereo not drawn)	inactive
CCCC(=O)Nc1ccc(Cl)c(NC(=O)c2ccc(Br)o2)c1	-9.33 (active)
FC(F)(F)c1cccc(N/N=C/c2ccccc2)c1	inactive
O=C(Nc1ccccc1N1CCOCC1)c1ccncc1	inactive
CCc1ccc(OC(C)C(=O)Nc2ccc(S(=O)(=O)Nc3cc(C)on3)cc2)cc1 (stereo not drawn)	inactive
CC(=O)OCC(=O)C1(O)CCC2C3CC(C)C4=CC(=O)CCC4(C)C3C(O)CC21C (stereo not drawn)	inactive
O=C(c1ccc(F)cc1)C1CCN(Cc2cn[nH]c2-c2ccccc2)CC1	inactive
CC1CN(CCOc2ccccc2[N+](=O)[O-])CC(C)O1 (stereo not drawn)	inactive
CSc1nsc(NC(=O)Nc2ccccc2)n1	inactive
CCOC(=O)N1CCC(N(CCOC)C(=O)Nc2ccc(C)c(C)c2)CC1	inactive
COc1ccc(CC(=O)N[C@@H](CCSC)c2nc3ccccc3[nH]2)cc1	inactive
COc1ccc(N2CCN(CCNC(=O)Nc3cc(Cl)ccc3Cl)CC2)cc1	inactive
COc1ccccc1NC(=O)CN(c1ccccc1OC)S(=O)(=O)c1ccccc1	inactive
CS/C(=C\C(=O)c1ccco1)Nc1ccccc1Cl	-11.4 (active)
COc1cccc(NC(=O)CN(C)C(=O)/C=C/c2cn(-c3ccccc3)nc2-c2cccs2)c1	-10.7 (active)
O=C(NCc1cn2ccsc2n1)Nc1cccc(Cl)c1	inactive
COC(=O)c1ccccc1N=Nc1c(C)[nH][nH]c1=O	inactive
O=C(NCc1ccco1)C(=O)c1cn(CC(=O)N2CCCCCC2)c2ccccc12	inactive
Cn1ccnc1-c1nnn(-c2ccc(F)cc2)n1	inactive
Cc1cc(OCCCCOc2ccc(C#N)cc2)ccc1[N+](=O)[O-]	-9.68 (active)
O=C(CNS(=O)(=O)c1ccccc1)NCC(=O)OCc1ccccc1F	inactive
Cc1ccc(NCc2n[nH]c(=S)n2-c2ccccc2)cc1Cl	inactive
CCCCc1nc2ccccc2c(NC(=O)CN2CCN(C)CC2)c1CCC	inactive

Structure (SMILES)	B-score
O=C(NC1CCC(O)CC1)c1ccccc1OCc1ccc(F)cc1 (stereo not drawn)	inactive
O=C(Cc1ccc(S(=O)(=O)N2CCOCC2)s1)NCCOc1ccccc1F	inactive
C/C(CC(C)C)=N\Oc1nc(C)cc(C)n1	inactive
Cc1ccc(SCC(=O)Nc2nncs2)cc1	inactive
Cc1cccc2cc(CN(Cc3nnnn3Cc3ccccc3)C3CCCC3)c(=O)[nH]c12	-10.8 (active)
Cc1cc(OC(=O)c2c(Cl)cccc2Cl)nc(C)n1	inactive
COc1ccc(C(=O)c2c3ccc([N+](=O)[O-])cc3[n+]([O-])n2CCCN)cc1	inactive
COC(=O)CCC(=O)N1CCCC(CO)(Cc2ccccc2)C1 (stereo not drawn)	inactive
Cc1ccc(NC(=O)CCCNC(=O)c2ccc(Cl)cc2)cc1S(=O)(=O)N1CCOCC1	inactive
CC(=O)N(C1=C(Cl)C(=O)c2ccccc2C1=O)c1ccc(C(=O)O)cc1	-11 (active)
CCC(C)(C)n1nnnc1C(c1ccc(OC)c(OC)c1)N1CCN(C(=O)c2ccco2)CC1 (stereo not drawn)	inactive
CCOc1ccc(OCCSc2nc3ccccc3n2CC(=O)O)cc1	inactive
COc1ccccc1C(c1nnnn1C(C)(C)C)N1CCN(Cc2ccccc2)CC1 (stereo not drawn)	-8.94 (active)
O=C(O)Cc1csc(NC(=O)CSc2nnnn2-c2ccc(O)cc2)n1	inactive
CC(Nc1nc(N2CCOCC2)nc2ccccc12)c1ccccc1 (stereo not drawn)	inactive
CCc1cccc(NC(=O)C2CCCN(S(=O)(=O)c3ccc4[nH]c(=O)ccc4c3)C2)c1 (stereo not drawn)	inactive
COc1ccc([N+](=O)[O-])cc1-c1nc2ccccc2nc1-c1ccccc1	-12 (active)
N#Cc1ccc(S(=O)(=O)NCC(=O)OCC(=O)NCCc2ccccc2)cc1	-11.3 (active)
CCOc1ccc(NC(=O)c2ccccc2NS(C)(=O)=O)cc1	inactive
Cc1cc(O)c(NC(=O)c2ccc(C)c([N+](=O)[O-])c2)cc1C	inactive
Cc1ccc(CN(C)Cc2cc(=O)oc3cc(C)c(Cl)cc23)cc1	inactive
CC(O)c1nc2ccccc2n1Cc1ccc([N+](=O)[O-])cc1 (stereo not drawn)	inactive
O=S(=O)(c1cccs1)N1CCN(CCOc2ccccc2)CC1	inactive
